The values below come from PubChem BioAssay (EPA / NIEHS).

Experiment [1] can be described thus: APR_HepG2_CellLoss_72hr: Apredica 72-hour HepG2 Assay for Cell Loss (AID 2282915). The following applies: high-content imaging. An outline of the steps: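 HepG2 cells exposed 72 h to compound at 0.39–200 uM (10 concentrations, duplicate) in 0.5% DMSO. Fixed with 3.7% formaldehyde and Hoechst 33342-stained. Imaged at 20x; nuclear count gives cell number, fitted bidirectionally versus DMSO.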

The nature of experiment [2]: APR_HepG2_P-H2AX_72hr: Apredica 72-hour HepG2 Assay for H2AX Phosphorylation (AID 2282916).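 Further: phospho-histone H2A.x immunostain intensity per cell marking DNA damage.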 Conditions: imaging, actives raise or lower the signal. An outline of the steps:
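Readout: phospho-H2A.x immunofluorescence (FITC secondary) plus Hoechst nuclear stain, high-content imaging at 20x, six fields/well. HepG2, 72 hr compound exposure, 0.39–200 uM, final DMSO 0.5% v/v. Gain or loss fitted relative to DMSO baseline.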

The nature of experiment [3]: APR_HepG2_MitoMembPot_72hr: Apredica 72-hour HepG2 Assay for Mitochondrial Membrane Potential (AID 2282917). Conditions: imaging, actives raise or lower the signal. The procedure, abridged: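 HepG2 cells dosed 72 hr with compound at 0.39–200 uM in duplicate, 0.5% v/v DMSO final. Mitochondria stained with 250 nM MitoTracker Red CMXRos for 30 min before formaldehyde fixation, imaged by high-content fluorescence; bidirectional fit versus DMSO.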

Experiment [4] can be described thus: APR_HepG2_MitoticArrest_72hr: Apredica 72-hour HepG2 Assay for Mitotic Arrest (AID 2282918). The following applies: high-content imaging, actives raise or lower the signal. The procedure, abridged: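 Using high-content imaging of fixed HepG2 cells, phospho-histone H3 signal was measured following a 72 hr incubation with ten-point compound dilutions up to 200 uM. DMSO served as the negative control and baseline for bidirectional curve fitting.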

Experiment [5] can be described thus: APR_HepG2_P-H2AX_24hr: Apredica 24-hour HepG2 Assay for H2AX Phosphorylation (AID 2282920). The following applies: high-content imaging, actives raise or lower the signal. The procedure, abridged:
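Human HepG2 liver cells, treated 24 hr with test chemicals (0.39–200 uM, final DMSO 0.5% v/v), are fixed and co-stained for phospho-H2A.x and c-Jun with Hoechst. Imaged intensity is fitted in both directions against DMSO controls.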

Experiment [6] in a line: APR_HepG2_StressKinase_72hr: Apredica 72-hour HepG2 Assay for Stress Kinase (AID 2282921). Conditions: HepG2 stress kinase (phospho-c-Jun) imaging, actives raise or lower the signal. An outline of the steps:
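Phospho-c-Jun immunofluorescence measured by high-content imaging at 20x, six fields per well; bidirectional curve fitting against DMSO as baseline. Dosing: 0.39–200 uM, 72 h, 0.5% DMSO final.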

Experiment [7] can be described thus: APR_HepG2_MitoMass_72hr: Apredica 72-hour HepG2 Assay for Mitochondrial Mass (AID 2282924).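 Further: MitoTracker Red CMXRos stain intensity per cell imaged as mitochondrial mass.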 The following applies: high-content imaging, actives raise or lower the signal. An outline of the steps:
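Read-out: MitoTracker Red fluorescence intensity from automated imaging (20x, six fields per well) in human HepG2 liver cells. Dosing ran 72 hr, 0.39–200 uM, 0.5% DMSO; bidirectional curve fitting versus DMSO baseline.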

Experiment [8] in a line: APR_HepG2_NuclearSize_72hr: Apredica 72-hour HepG2 Assay for Nuclear Size (AID 2282925). The following applies: high-content imaging, actives raise or lower the signal. An outline of the steps:
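Read-out: nuclear diameter from Hoechst 33342 images (ArrayScan, 20x, six fields/well), via cell-cycle image analysis. HepG2 were dosed 0.39–200 uM for 72 hr in 0.5% DMSO. Bidirectional fit relative to DMSO.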

Experiment [9] is described as follows: ATG_CRE_CIS: Attagene CIS-FACTORIAL HepG2 Assay for human cAMP Responsive Element (CRE) binding protein 3 (AID 2282926). The following applies: HepG2 CRE cis-reporter, Attagene multiplexed mRNA; actives raise or lower the signal. An outline of the steps: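 Liver-derived HepG2, transfected with a CRE-containing reporter panel, exposed 24 h; transcript levels sized and quantified by capillary electrophoresis of labelled amplicons; signal changes either way referenced to vehicle.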

Experiment [10] has as its target CCAAT/enhancer-binding protein beta (Homo sapiens) (UniProt P17676). As to the kind of experiment: ATG_C_EBP_CIS: Attagene CIS-FACTORIAL HepG2 Assay for human CCAAT/Enhancer Binding Protein (C/EBP) beta (AID 2282927). Conditions: HepG2 Attagene cis-factorial transcription factor reporter; actives raise or lower the signal. The procedure, abridged:
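HepG2 transiently transfected with multiplexed reporter units under cis-regulatory promoters reporting endogenous C/EBPb activity. After 24 h exposure, reporter mRNA assayed by RT-PCR, fluorescent labelling, HpaI digestion and capillary electrophoresis; bidirectional fitting versus DMSO.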

The nature of experiment [11]: ATG_CMV_CIS: Attagene CIS-FACTORIAL HepG2 Assay for human CMV (Internal Marker) (AID 2282928).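 Further: endpoint acts as a background internal control marker rather than a target.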 Conditions: HepG2 CMV promoter reporter, transcription factor profiling; actives raise or lower the signal. An outline of the steps:
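Bidirectional fits against DMSO are applied to reporter mRNA, read by RT-PCR with capillary electrophoresis, from HepG2 cells exposed 24 h. The endpoint serves as an internal CMV background marker within the cis-factorial reporter panel.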

A short description of experiment [12]: ATG_DR4_LXR_CIS: Attagene CIS-FACTORIAL HepG2 Assay for human Liver X Receptor (LXR), DR4 submotif (AID 2282929). Conditions: HepG2 Attagene DR4 cis-reporter, mRNA transcription; actives raise or lower the signal. An outline of the steps:
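HepG2, transient MRTU transfection, cis-element (DR4) promoter; 24 h compound exposure; total RNA → oligo(dT) RT → PCR → 6-FAM primer extension → HpaI cut → CE. Gain/loss vs DMSO, bidirectional fit.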

Experiment [13] deals with Aryl hydrocarbon receptor (Homo sapiens) (UniProt P35869). Briefly: ATG_Ahr_CIS: Attagene CIS-FACTORIAL HepG2 Assay for human Aryl Hydrocarbon Receptor (Ahr) (AID 2282930). Conditions: HepG2 AhR cis-factorial reporter transcription; actives raise or lower the signal. An outline of the steps:
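HepG2 cells transiently transfected with cis-element-driven multiplexed reporter units; endogenous AhR activity read as reporter mRNA 24 h after dosing, via RT-PCR, 6-FAM labelling, HpaI digestion and capillary electrophoresis. Bidirectional fit relative to DMSO.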

Experiment [14] can be described thus: ATG_AP_1_CIS: Attagene CIS-FACTORIAL HepG2 Assay for human Activator Protein 1 (AP-1) (AID 2282931). Conditions: HepG2 Attagene cis-factorial AP-1 reporter mRNA; actives raise or lower the signal. An outline of the steps: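 Transient MRTU transfection of HepG2 → 24 h chemical treatment → RNA isolation, RT-PCR, 6-FAM labelling, HpaI digest → capillary electrophoresis. Fit: bidirectional, DMSO negative control.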

Experiment [15] in a line: ATG_AP_2_CIS: Attagene CIS-FACTORIAL HepG2 Assay for human Activator Protein 2 (AP-2) (AID 2282932). The following applies: HepG2 AP-2 cis-reporter, Attagene transcription factor profiling; actives raise or lower the signal. An outline of the steps: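 Read-out: fluorescent reporter mRNA via RT-PCR and capillary electrophoresis, 24 h post-dose in transiently transfected HepG2. Endogenous factors drive cis-promoter reporters; gain or loss of signal fitted bidirectionally against DMSO.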

Experiment [16] is described as follows: ATG_BRE_CIS: Attagene CIS-FACTORIAL HepG2 Assay for human Bone Morphogenetic Protein (BMP) Response Element (BRE) (AID 2282933). Conditions: HepG2 BMP response element reporter, Attagene transcription factor profiling; actives raise or lower the signal. The procedure, abridged:
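A HepG2 multiplex reporter system measured inducible reporter mRNA 24 h post-dosing. Detection: RT-PCR, 6-FAM primer extension, HpaI digestion, capillary electrophoresis. Activity fitted bidirectionally relative to DMSO.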

Experiment [17] addresses Retinoic acid receptor alpha (Homo sapiens) (UniProt P10276). As to the kind of experiment: ATG_DR5_RAR_CIS: Attagene CIS-FACTORIAL HepG2 Assay for human Retinoic Acid Receptor Alpha (RARE), DR5 submotif (AID 2282934). The following applies: HepG2 Attagene cis-factorial RARE DR5 reporter, mRNA; actives raise or lower the signal. The procedure, abridged: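 HepG2 cells transiently transfected with multiplexed reporter units; DR5 cis-element drives reporter through endogenous transcription factors. After 24 h dosing, reporter mRNA quantified by RT-PCR, fluorescent labeling, HpaI digestion and capillary electrophoresis; bidirectional fitting versus DMSO.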

Experiment [18] in a line: APR_HepG2_MicrotubuleCSK_72hr: Apredica 72-hour HepG2 Assay for Microtubule CSK Stabilty (AID 2282919). The following applies: HepG2 microtubule cytoskeleton, high-content imaging, actives raise or lower the signal. An outline of the steps: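 HepG2, 72 hr cmpd exposure, 0.39–200 uM (10 pts, duplicate), 0.5% DMSO. 3.7% formaldehyde fix, 0.5% Triton perm, anti-alpha-tubulin/Cy5 plus Hoechst. HCS fluorescence intensity; bidirectional fit vs DMSO baseline; taxol as positive control.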

Experiment [19] in a line: APR_HepG2_StressKinase_24hr: Apredica 24-hour HepG2 Assay for Stress Kinase (AID 2282922). The following applies: HepG2 stress kinase (phospho-c-Jun) imaging, actives raise or lower the signal. An outline of the steps:
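Read-out: phospho-c-Jun immunofluorescence (Cy3 secondary) quantified by high-content imaging at 20x, nuclei defined by Hoechst 33342. Human HepG2 liver cells dosed 24 hr, 0.39–200 uM, DMSO 0.5% v/v; gain or loss of signal fitted relative to DMSO.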

Experiment [20] in a line: APR_HepG2_p53Act_72hr: Apredica 72-hour HepG2 Assay for p53 Activation (AID 2282923).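 Further: average cellular p53 protein immunofluorescence intensity in HepG2 cells.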 The following applies: high-content imaging, actives raise or lower the signal. The procedure, abridged: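 Readout: p53 immunofluorescence quantified by automated high-content imaging at 20x, six fields per well, nuclei located via Hoechst. Dosing ran 72 hr over ten concentrations from 0.39 to 200 uM; bidirectional curve fitting against DMSO baseline.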

The structures appear in SMILES notation. Active and inactive are the calls of the source. How the source made its calls: active means hit-call score of the fitted dose curve at least 0.9, where 1 is the maximum; inactive means score below 0.9.

Sequence of Aryl hydrocarbon receptor (Homo sapiens) (P35869 whole entry, looked up): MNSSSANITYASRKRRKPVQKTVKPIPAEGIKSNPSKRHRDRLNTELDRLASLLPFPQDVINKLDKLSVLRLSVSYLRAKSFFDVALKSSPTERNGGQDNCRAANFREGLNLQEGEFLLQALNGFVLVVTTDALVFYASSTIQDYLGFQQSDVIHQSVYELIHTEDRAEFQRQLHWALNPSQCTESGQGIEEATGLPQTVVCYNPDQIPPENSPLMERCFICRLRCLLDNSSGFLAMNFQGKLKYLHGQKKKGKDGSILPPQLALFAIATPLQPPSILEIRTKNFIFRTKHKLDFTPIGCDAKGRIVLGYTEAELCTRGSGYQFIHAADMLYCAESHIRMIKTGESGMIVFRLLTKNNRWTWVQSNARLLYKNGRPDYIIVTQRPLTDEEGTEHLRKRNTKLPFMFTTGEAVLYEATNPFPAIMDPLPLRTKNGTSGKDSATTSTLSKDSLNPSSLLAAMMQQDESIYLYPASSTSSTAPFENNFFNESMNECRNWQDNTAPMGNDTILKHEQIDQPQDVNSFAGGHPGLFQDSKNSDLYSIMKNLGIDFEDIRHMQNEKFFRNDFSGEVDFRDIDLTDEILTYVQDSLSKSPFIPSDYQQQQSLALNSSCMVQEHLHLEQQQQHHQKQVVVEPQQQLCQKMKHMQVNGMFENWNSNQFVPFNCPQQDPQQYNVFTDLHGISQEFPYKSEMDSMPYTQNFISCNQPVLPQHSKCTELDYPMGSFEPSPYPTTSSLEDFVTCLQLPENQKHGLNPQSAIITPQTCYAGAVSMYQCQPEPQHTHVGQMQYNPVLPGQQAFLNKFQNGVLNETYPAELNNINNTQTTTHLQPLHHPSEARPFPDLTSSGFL
Sequence of Retinoic acid receptor alpha (Homo sapiens) (P10276 whole entry, looked up): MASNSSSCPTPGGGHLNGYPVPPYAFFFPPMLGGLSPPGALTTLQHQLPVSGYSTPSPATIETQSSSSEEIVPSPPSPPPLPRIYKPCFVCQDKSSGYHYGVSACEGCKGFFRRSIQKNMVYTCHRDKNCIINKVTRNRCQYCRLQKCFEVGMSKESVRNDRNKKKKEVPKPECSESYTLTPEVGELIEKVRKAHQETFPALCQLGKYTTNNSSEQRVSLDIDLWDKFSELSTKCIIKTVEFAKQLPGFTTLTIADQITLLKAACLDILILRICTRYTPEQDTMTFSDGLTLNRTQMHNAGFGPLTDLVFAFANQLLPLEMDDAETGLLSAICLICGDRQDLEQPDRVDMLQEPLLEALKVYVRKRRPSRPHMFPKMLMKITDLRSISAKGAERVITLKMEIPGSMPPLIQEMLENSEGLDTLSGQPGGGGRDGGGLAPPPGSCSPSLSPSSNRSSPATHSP
Sequence of CCAAT/enhancer-binding protein beta (Homo sapiens) (P17676 whole entry, looked up): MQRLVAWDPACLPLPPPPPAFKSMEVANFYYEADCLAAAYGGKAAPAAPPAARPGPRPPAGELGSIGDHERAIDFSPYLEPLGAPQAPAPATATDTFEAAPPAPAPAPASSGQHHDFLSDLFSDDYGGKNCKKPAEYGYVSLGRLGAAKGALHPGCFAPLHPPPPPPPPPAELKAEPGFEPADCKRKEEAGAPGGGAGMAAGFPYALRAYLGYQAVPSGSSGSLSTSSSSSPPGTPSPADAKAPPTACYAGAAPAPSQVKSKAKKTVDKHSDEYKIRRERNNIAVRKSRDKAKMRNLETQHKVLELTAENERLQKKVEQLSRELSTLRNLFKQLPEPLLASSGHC

`CC1(C)CON(Cc2ccccc2Cl)C1=O`: the compound was called inactive in experiment [1], in experiment [2], in experiment [3], in [4], in [5] and in experiment [6]. The call in [7], in experiment [8], in experiment [9], in [10], in [11] and in experiment [12] was inactive. For the same compound, the compound was called inactive in [13], in experiment [14], in [15], in experiment [16] and in [17].
With `N#Cc1c(Cl)cccc1Cl`, the result in [1], in experiment [2], in experiment [4], in experiment [18], in experiment [5] and in experiment [6] was inactive. The compound was called inactive in experiment [19], in [20], in experiment [7], in experiment [8], in [9] and in experiment [11]. The outcome in experiment [12], in [13], in experiment [14], in experiment [15] and in [16] was inactive.
With `COCC(C)N(C(=O)CCl)c1c(C)csc1C` (stereo not given), the AC50 in [1] is 51.5 µM (active); in experiment [4], 103 µM (active); in experiment [5], 86.4 µM (active); in experiment [9], 1.83 µM (active). For the same compound, the compound was classed as inactive in experiment [2], in experiment [3], in experiment [6], in experiment [7], in experiment [8] and in [11]. The outcome in experiment [12], in experiment [13], in experiment [14] and in experiment [16] was inactive.
Take `Cc1ccc(N=CN(C)C=Nc2ccc(C)cc2C)c(C)c1`: the result in experiment [1], in experiment [2], in [3], in experiment [6], in [19] and in [7] was inactive. Moreover, the compound was called inactive in experiment [9], in [11], in experiment [12], in experiment [13], in [14] and in experiment [16]. In experiment [17], the compound was classed as inactive. Also, the concentration at half-maximal activity (AC50) in experiment [4] is 82.4 µM (active); in [18] it was 163 µM (active); in experiment [5] it was 154 µM (active).
For `CCCCC(O)(Cn1cncn1)c1ccc(Cl)cc1Cl` (stereo not given), the concentration at half-maximal activity (AC50) is 74.4 µM (active) in [1]; 109 µM (active) in experiment [5]; 122 µM (active) in experiment [6]; 120 µM (active) in [20]; 19.5 µM (active) in experiment [11]; 50 µM (active) in experiment [14]. Further, in experiment [16], the AC50 is 33.3 µM (active). The compound was classed as inactive in experiment [2], in experiment [4], in experiment [19], in experiment [7], in experiment [8] and in experiment [9]. Moreover, the outcome in experiment [12], in experiment [13] and in [15] was inactive.
Consider `CS(=O)(=O)c1cc(C(F)(F)F)ccc1C(=O)c1cnoc1C1CC1`, for which the call in experiment [1], in experiment [2], in experiment [4], in experiment [5], in experiment [6] and in experiment [20] was inactive. Moreover, the result in experiment [7], in experiment [9], in experiment [10], in experiment [11], in experiment [12] and in experiment [13] was inactive. In addition, the compound was called inactive in experiment [16] and in experiment [17]. Besides, in experiment [14], the AC50 was 78.7 µM (active).

By AC50 is commonly meant the concentration giving half of the maximal activity seen.
